Only some compounds are listed: those with a hit (about 2.7% of all), similar ones and a draw of the others.
IDE inh – inhibitors of human insulin-degrading enzyme in cells. inhibition, % at 5.59 µM. HEK cells, FAbetaB cleavage, fluorescence polarization. P14735. actives 0.41% (n = 320,000);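 active = percent inhibition above the average of all tested compounds plus 3 SD, set per screening campaign, cut at about 16% in these data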;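 also: IDE supplied by intact live HEK cells; FP after avidin binding of uncleaved biotin substrate so inhibition keeps polarization high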
CHT allo act – allosterically activates the human high affinity choline transporter | Q9GZV3 | CHT-expressing cells, membrane potential dye, choline EC20; hits give high values; LV-AA mutant CHT in HEK293 cells | B-score at 10 µM | actives 0.49% (n = 310,000) | AID 488977;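 active = initial fluorescence not abnormally high and integrated response B-score, plate-corrected, over 3 SD above library mean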
Target sequence (Q9GZV3 whole entry, looked up): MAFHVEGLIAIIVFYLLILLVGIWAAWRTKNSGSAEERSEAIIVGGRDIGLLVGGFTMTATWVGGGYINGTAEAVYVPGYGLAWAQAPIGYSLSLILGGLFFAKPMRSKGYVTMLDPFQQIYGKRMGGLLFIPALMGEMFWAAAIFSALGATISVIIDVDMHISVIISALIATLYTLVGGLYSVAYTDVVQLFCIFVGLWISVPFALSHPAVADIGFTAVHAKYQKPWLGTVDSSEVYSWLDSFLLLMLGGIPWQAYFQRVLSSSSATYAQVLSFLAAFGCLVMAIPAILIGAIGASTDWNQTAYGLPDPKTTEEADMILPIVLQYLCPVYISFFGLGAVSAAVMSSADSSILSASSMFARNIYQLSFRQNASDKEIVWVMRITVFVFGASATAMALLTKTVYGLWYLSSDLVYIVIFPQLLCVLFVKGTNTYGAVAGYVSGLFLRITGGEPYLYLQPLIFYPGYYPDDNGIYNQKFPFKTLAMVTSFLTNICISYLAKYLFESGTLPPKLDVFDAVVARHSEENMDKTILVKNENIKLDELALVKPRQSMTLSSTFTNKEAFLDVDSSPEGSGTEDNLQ
TMEM16A act – activates or potentiates the mouse TMEM16A chloride channel | Q8BHY3 | actives 0.3% (n = 340,000) | HEK293 TMEM16A/YFP-H148Q/I152L, iodide quench fluorescence; hits give low values | AID 623877 | B-score at 10 µM;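 active = fluorescence-ratio B-score plate-corrected deviation score at least 3 library SD below zero, with starting fluorescence score within 5 deviations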;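 also: channel opened by trigger with iodide after compound preincubation; score built on the fluorescence ratio of max minus min over baseline; more negative score means more quench and so TMEM16A activation or potentiation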
IDE cell activ – activators of human insulin-degrading enzyme in cells; P14735; activation, % at 5.96 µM; HEK cells, FAbeta-B cleavage, fluorescence polarization; 0% vehicle, 100% cell-free pure enzyme wells; actives 0.073% (n = 340,000); AID 493087;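 active = activation above the mean of all tested compounds plus 3 SD, set per screening campaign, cut at about 17% in these data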
CHT block – human CHT choline transport inhibition; Q9GZV3; CHT-expressing cells, membrane potential dye, choline response; hits give low values; B-score at 10 µM; actives 0.86% (n = 310,000);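 active = B-score over 3 SD under the library average, and starting fluorescence ratio not unusually high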;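 also: choline stimulus applied at its EC90 after an EC20 pre-addition; B-score computed on integrated fluorescence ratio after choline addition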
ANO1 block – mouse TMEM16A channel inhibition, primary screen. Q8BHY3. HEK293 TMEM16A/YFP iodide influx fluorescence, ionomycin. normalized B-score (activity score, 25-100; higher = stronger inhibition) at 10 µM. actives 1.2% (n = 310,000). AID 588511;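 active = ratio plate-corrected score three or more library SD toward inhibition, starting fluorescence score within five deviations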;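 also: score derived from kinetic fluorescence span divided by baseline fluorescence per well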
CHT inh conf – confirmation of human choline transporter CHT inhibitors | shares compounds with CHT block | CHT-expressing cells, choline membrane potential dye; LV-to-AA substituted CHT, HEK293 cells | CHT activity remaining % of control (hits give low values), % at 10 µM | actives 70% (n = 2,400);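 active = choline transporter activity left, mean of duplicates at 10 µM, below buffer-only control mean minus 3 SD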;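 also: depolarization triggered by choline at its EC90 following an EC20 pre-addition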
HEK293 CHT ctr – CHT inhibitor counter-screen hit in parental HEK293 cells; membrane potential ratio readout (active if shifted either direction beyond buffer ±3SD; no single direction) at 10 µM; shares compounds with CHT block; membrane potential dye, choline response; active = decrease or increase beyond buffer ±3SD; actives 4% (n = 2,400);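 also: parental cells lack the transporter so any hit is non-specific; ratio is peak minus trough fluorescence over baseline after EC90 choline challenge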
Each line names hits and unclear results; the compound was inactive in the other large screens (follow-up assays come after a bar, where shown).

CCOC(=O)C(C)Sc1nnc(NC(=O)c2ccc(C)c([N+](=O)[O-])c2)s1 (centres undefined)	none
CCN1CCN(CC(=O)Nc2ccc(S(=O)(=O)N3C(C)CCCC3C)cc2)CC1 (centres undefined)	CHT block -5.8 | CHT inh conf 25% | HEK293 CHT ctr inactive
COc1cccc(NC(=O)CN(C)C(=O)c2cc(CN3C(=O)c4ccccc4C3=O)ccc2OC)c1	none (no result: IDE inh, CHT allo act, CHT block, ANO1 block)
CCn1c(=O)c(C(=O)Nc2ccccc2)c(O)c2ccccc21	none
COc1ccc(-c2csc3ncnc(N4CCN(CCO)CC4)c23)cc1	CHT block -7.9 | CHT inh conf 42% | HEK293 CHT ctr inactive
Cc1ccc(OCC(=O)NCCCNC(=O)c2ccncc2)cc1	none
CCCCOc1ccc(C(=O)NCC(=O)OC2CCOC2=O)cc1 (centres undefined)	CHT block -5 (no result: TMEM16A act) | CHT inh conf inactive | HEK293 CHT ctr inactive
Cc1ccccc1Nc1nnc(SCC2CCCCO2)s1 (centres undefined)	none
CC(=O)Oc1ccc(N(C(C)=O)S(=O)(=O)c2cccs2)cc1	none
CC(C)CCn1c(SCC(=O)NC2CCS(=O)(=O)C2)nc2cc(Cl)ccc2c1=O (centres undefined)	none
Cc1c(N2C(=O)/C(=C3\C(=O)N(CC(=O)O)c4ccccc43)SC2=S)c(=O)n(-c2ccccc2)n1C	none
Cc1ccc(C(=O)O)cc1N=Cc1cc(Br)cc(Br)c1O	CHT block -6.2 | CHT inh conf 59% | HEK293 CHT ctr inactive
COc1ccc(S(N)(=O)=O)cc1C(=O)NNC(=O)c1cccc(S(=O)(=O)N2CCOCC2)c1	none (no result: IDE inh, CHT allo act, CHT block, ANO1 block)
CCCc1cc(=O)[nH]c(SCC(N)=O)n1	none
COc1ccccc1C(=O)NCCC(=O)Nc1ccc(S(=O)(=O)N2C(C)CCCC2C)cc1 (centres undefined)	none (no result: CHT allo act, CHT block, ANO1 block)
CCc1nnc(NS(=O)(=O)c2ccc(NC(=O)c3cccc(Br)c3)cc2)s1	CHT block -7 | CHT inh conf 48% | HEK293 CHT ctr inactive
COc1ccccc1CNC(=O)CN1C(=O)NC2(CCOc3ccccc32)C1=O (centres undefined)	none (no result: CHT allo act, CHT block, ANO1 block)
CCCOc1ccc(C(=O)NNC(=S)NC(=O)c2ccccc2)cc1	CHT block -6.6, ANO1 block 100 | CHT inh conf 55% | HEK293 CHT ctr inactive
CC(=O)Nc1ccc(NC(=O)CCCSc2nc3ccccc3s2)cc1	none
Cc1nn2c3ccccc3n(C)c2nc1=O	none
COc1ccc(C(=O)NC(=S)NNC(=O)c2ccc(C)cc2)cc1	CHT block -7.2 | CHT inh conf 49% | HEK293 CHT ctr inactive
CC(C)Oc1ccc(S(=O)(=O)N2CCOCC2)cc1NC(=O)CCCSc1ccccc1	none (no result: IDE inh, CHT allo act, CHT block, ANO1 block)
COCCN(C(=O)COC(=O)Cc1c[nH]c2ccccc12)c1c(N)n(Cc2ccccc2)c(=O)[nH]c1=O	none
CCN(CC)S(=O)(=O)c1ccc(Cl)c(C(=O)NC)c1	none
CCCC(=O)Oc1ccc(N(C(=O)CCC)S(=O)(=O)c2cccs2)cc1	CHT block -5.7 | CHT inh conf inactive | HEK293 CHT ctr inactive
CCN(CC(=O)Nc1ccc2c(c1)CCC2)Cc1nc2ccccc2c(=O)[nH]1	CHT block -5.1 | CHT inh conf inactive | HEK293 CHT ctr inactive
CCCc1cc(=O)[nH]c(SCc2cc(C(=O)OC)c(C)o2)n1	CHT block -6 | CHT inh conf inactive | HEK293 CHT ctr inactive
Nc1ccc(C(=O)Nc2cccc3ncccc23)cc1	none
COCc1ccc(C(=O)Nc2cccc(S(=O)(=O)N(C)c3ccccc3)c2)cc1	none (no result: CHT allo act, CHT block, ANO1 block)
O=C(C1CCCN1S(=O)(=O)c1cccc2nsnc12)N1CCCCC1 (centres undefined)	CHT block -9.8, ANO1 block 25 | CHT inh conf inactive | HEK293 CHT ctr inactive
Cc1cc(=O)[nH]c(SCC(=O)/C=C2\N(C)c3ccccc3C2(C)C)n1	CHT block -5 | CHT inh conf 69% | HEK293 CHT ctr inactive
COc1cccc2sc(N(CCN(C)C)C(=O)c3ccc4c(c3)CCCC4)nc12	CHT block -10 | CHT inh conf 18% | HEK293 CHT ctr inactive
O=[N+]([O-])c1cc([N+](=O)[O-])c2c(=Nc3ccccc3)n(-c3ccccc3)n(O)c2c1	CHT block -6.2 | CHT inh conf 61% | HEK293 CHT ctr inactive
CN1CCN(Cc2ccc(Sc3ccc(Cl)cc3)c([N+](=O)[O-])c2)CC1	CHT block -5.1 | CHT inh conf 61% | HEK293 CHT ctr inactive
Fc1ccccc1COc1ccc(Br)cc1CNCc1ccncc1	CHT block -5.5 | CHT inh conf 70% | HEK293 CHT ctr inactive
O=C(NCCCOc1cccc(CN2CCCCC2)c1)c1ccc(Cl)c(Cl)c1	CHT block -11 | CHT inh conf 22% | HEK293 CHT ctr 2.4
COc1ccc(Cl)cc1CC=NNC(=O)c1cccc(C)c1O	none (no result: IDE inh, CHT allo act, CHT block, ANO1 block)
O=S(=O)(Nc1cccc(S(=O)(=O)N2CCCC2)c1)c1cccc(Br)c1	none (no result: CHT allo act, CHT block, ANO1 block)
Cc1ccc(Nc2c(-c3ccc(N4CCOCC4)cc3)nc3cnccn23)cc1	none
OCCN1CCN(c2ncnc3scc(-c4ccc(F)cc4)c23)CC1	CHT block -5.7 (no result: IDE inh) | CHT inh conf 33% | HEK293 CHT ctr inactive
Cn1c(N2CCOCC2)c(/C=N/OC(=O)c2ccc(F)cc2)c2ccccc21	CHT block -7.4 | CHT inh conf 44% | HEK293 CHT ctr inactive
Cn1c(=O)c(NC2CCCCC2)c2c3c(cccc31)C(=O)c1ccccc1-2	none (no result: IDE inh, CHT allo act, CHT block, ANO1 block)
O=C(Nc1ccncc1)c1ccc(NS(=O)(=O)c2ccc3[nH]c(=O)[nH]c3c2)cc1	none
COc1ccccc1Nc1nnc(SCC2CCCCO2)s1 (centres undefined)	CHT block -6.3 | CHT inh conf 57% | HEK293 CHT ctr inactive
CN=C1S/C(=C\c2ccc(O)c(OC)c2)C(=O)N1C	none (no result: IDE cell activ)
Cc1ccc(C(=O)CCC(=O)NC2CCCC(C)C2C)cc1 (centres undefined)	CHT block -5.2 | CHT inh conf 58% | HEK293 CHT ctr inactive
Cc1cccc2sc(N(CCCN(C)C)C(=O)c3ccc(Cl)s3)nc12	CHT block -6.8 | CHT inh conf 27% | HEK293 CHT ctr inactive

Source: PubChem BioAssay (several laboratories)
